# Experimental data taken from PubChem BioAssay (Tox21).
# Inconclusive results are not listed. Values without a mark were called inactive. The call rests on the fitted dose curve; in most records, active means well fitted activation curve with a large enough effect in the repeat runs; inconclusive means weak or mixed curves; inactive means flat fitted curve, though single readings scatter.
# Experiment: A CellTox Green Cytotoxicity Assay to monitor cytotoxicity in HEK293 cells - 24 hour (AID 1224875); further: nearly all actives have a fitted effect of over 45% in size
# Details: CellTox Green fluorescence; series mostly up to 76.8 µM; activity change: at the top concentration
# Description: National Center for Advancing Translational Sciences [NCATS]
# NIH Chemical Genomics Center [NCGC]
# U.S. Environmental Protection Agency [EPA]
# National Institutes of Environmental Health Sciences [NIEHS]
# National Toxicology Program [NTP]
# Cell-based models are critical for drug discovery. Determining the natural cytotoxic effects resulting from test compounds is an essential research activity. A CellTox Green Cytotoxicity Assay to monitor cytotoxicity in real time of continues cell culture during 40 hours of the compound treatment was used to screen Tox21 10K library compounds in Hek293 cells. CellTox Green Cytotoxicity Assay is a nonlytic, homogeneous, biofluorescent method to measure cytotoxicity in cell culture after experimental manipulation. The assay system uses a proprietary asymmetric cyanine dye that is excluded from viable cells but preferentially stains the dead cell's DNA. […] Viable cells produce no appreciable increases in fluorescence. Therefore, the fluorescence signal produced by the binding interaction with dead cell DNA is proportional to cytotoxicity.
# The mixture of Hek293 cell suspension and reagents were dispensed at 600cells/6 ul/well in 1536-well tissue culture treated black solid bottom plates using a Multidrop dispenser. After the assay plates were incubated at a 37 C/5% CO2 incubator for 5 hours, 23 nL of compounds dissolved in DMSO, positive and negative controls was transferred to the assay plate by a pintool work station. The plates were incubated at 37 C for 40 hours. The fluorescence intensity were measured at 0h, 8h, 16h, 24h, 32h and 40h time points using ViewLux plate reader during compound treatment.
# On the % scale 0 is the no-effect control and ±100 the full control effect.
row,SMILES,activity change
1,C=CC(=O)CC,2.93%
2,CCCC[O][Al]([O]CCCC)[O]CCCC,-6.52%
3,NCC1CCC(C(=O)Oc2ccc(CCC(=O)O)cc2)CC1 (stereo not given),"1.79% [at 35.3 µM, active compounds read high]"
4,CC(=O)SCC(CC(=O)c1ccc(C)cc1)C(=O)O (stereo not given),"-4.94% [at 35.3 µM, active compounds read high]"
5,CC(C)C(C)C,-2.05%
6,O=C1CC2(CCCC2)CC(=O)N1CCNCC1COc2ccccc2O1 (stereo not given),"1.37% [at 35.3 µM, active compounds read high]"
7,CCCc1ncc(C(=O)O)s1,"-2.1% [at 35.3 µM, active compounds read high]"
8,C/C(Cl)=C/CCl,-1.04%
9,CCCCCCCCCCCCCCCC(=O)OC,"-1.12% [at 15.8 µM, active compounds read high]"
10,COCCCOc1cc(C[C@@H](C[C@H](N)[C@@H](O)C[C@H](C(=O)NCC(C)(C)C(N)=O)C(C)C)C(C)C)ccc1OC,"-13.2% [at 35.3 µM, active compounds read high]"
11,CC(=O)/C=C/C=C1/C2CCC(C2)C1(C)C (stereo not given),"24.4% [at 35.3 µM, active compounds read high]"
12,C=CC(=O)OCCOCCOCC,-0.94%
13,C/C=C(\C)C(=O)OC/C=C(\C)CCC=C(C)C,0.0042%
14,C[C@@H]1CCC[C@H](C)N1CCCC(O)(c1ccccc1)c1ccccn1 (stereo not given in full),"-10.5% [at 35.3 µM, active compounds read high]"
15,CC(=O)Nc1ccc(S(=O)(=O)Nc2cc(C)on2)cc1,"-1.56% [at 35.3 µM, active compounds read high]"
16,Clc1ccc2c(c1)Nc1ccccc1S2,"7.87% [at 35.3 µM, active compounds read high]"
17,COC(=O)c1ccc(NC(C)=O)cc1OC,"-5.05% [at 35.3 µM, active compounds read high]"
18,COC(=O)C(c1ccccc1Cl)N1CCc2sccc2C1 (stereo not given),"13.1% [at 35.3 µM, active compounds read high]"
19,CC(C)(C)C(=O)CCc1ccc(Cl)cc1,10.2%
20,CCCCCC(=O)CC,-10.5%

row,SMILES,activity change
1,O=C[C@@H](O)[C@H](O)[C@H](O)CO,-9.95%
2,CCCCCCCCCCCCCC(=O)OCC,-16.2%
3,CN(C)c1cc(NC(=O)CNC(C)(C)C)c(O)c2c1C[C@H]1C[C@H]3[C@H](N(C)C)C(=O)C(C(N)=O)=C(O)[C@@]3(O)C(=O)C1=C2O,"4.32% [at 35.3 µM, active compounds read high]"
4,CC(=O)OCC(=O)[C@@]1(O)CC[C@H]2[C@@H]3CCC4=CC(=O)C=C[C@]4(C)[C@H]3[C@@H](O)C[C@@]21C,"-0.752% [at 35.3 µM, active compounds read high]"
5,CC(=O)Nc1ccc(OCCOCCOc2ccc(NC(C)=O)cc2)cc1,"-7.76% [at 35.3 µM, active compounds read high]"
6,COc1ccccc1N1CCN(CC(O)COc2cc(OC)c(OC)c(OC)c2)CC1 (stereo not given),"0.162% [at 35.3 µM, active compounds read high]"
7,C/C=C(\C)C=O,-21.2%
8,CCOCCOCCOC(C)=O,10.5%
9,Nc1cc(S(=O)(=O)O)ccc1O,20.7%
10,CCN(CC)CC,-9.69%
11,Cc1ccc2cccnc2c1,-2.24%
12,CCN(CC)CC(=O)Oc1ccc(NC(C)=O)cc1,"-1.02% [at 35.3 µM, active compounds read high]"
13,c1coc(Cn2cccc2)c1,-0.149%
14,Cc1cccc(N)n1,-6.23%
15,CCCCCCCC(=O)N(C)C,-0.364%
16,O=C(O)P(=O)(O)O,"1.97% [at 35.3 µM, active compounds read high]"
17,COC(=O)c1ccccc1Cl,-2.07%
18,C=C(C)C(=O)OCCCC,-5.09%
19,CCCCCCCCCCCC(C)=O,-8.37%
20,COc1cc(S(N)(=O)=O)cc(C(=O)O)c1OC,"0.346% [at 35.3 µM, active compounds read high]"
